The record followed here is publication PMC7862700, “An all-to-all approach to the identification of sequence-specific readers for epigenetic DNA modifications on cytosine”.

Assay in all cases: DAPPL (digital affinity profiling via proximity ligation, sequencing); 10 mM Tris-HCl pH 7.5, 50 mM NaCl, 1 mM DTT, 4% glycerol, room temperature, 30 min; GST-TFs on glutathione beads, 16-mer random dsDNA library, 0.1% formaldehyde crosslink after washing; high values mean tight binding
In assay [1] the target is T1, FEV (Homo sapiens, UniProt Q99581 1-238).
T1 sequence: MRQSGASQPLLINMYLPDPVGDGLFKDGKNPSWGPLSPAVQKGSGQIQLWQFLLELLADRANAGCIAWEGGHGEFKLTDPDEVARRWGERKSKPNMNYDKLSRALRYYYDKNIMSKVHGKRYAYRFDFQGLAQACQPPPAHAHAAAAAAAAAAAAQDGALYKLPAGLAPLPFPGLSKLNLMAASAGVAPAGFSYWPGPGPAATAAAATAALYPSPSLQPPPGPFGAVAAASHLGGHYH
The note with it: protein: recombinant; tags: N-terminal GST; dsDNA, one strand shown. The method in brief: (§1)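 Human transcription factors were made in yeast as GST fusions, captured on glutathione beads and barcoded with DNA. With a tag-only sample included, the pool was incubated with 200 nmole of a random double-stranded 16-mer DNA library in Tris/NaCl/DTT/glycerol buffer at room temperature for 30 min, then crosslinked with 0.1% formaldehyde after washing, ligated by proximity, amplified and sequenced. For binding signal, each hexamer's read frequency for a factor is divided by its frequency for the tag-only sample.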

Assay [2] deals with ETV5 (Homo sapiens, UniProt P41161 1-510). The note with it: protein: recombinant; tags: N-terminal GST; dsDNA, one strand shown. The method in brief:
as §1

Assay [3] deals with HSF1 (Homo sapiens, UniProt Q00613 1-529). To be noted: protein: recombinant; tags: N-terminal GST; chain copies: 3; dsDNA, one strand shown. In outline: as §1
Chain of HSF1 (Q00613 whole entry): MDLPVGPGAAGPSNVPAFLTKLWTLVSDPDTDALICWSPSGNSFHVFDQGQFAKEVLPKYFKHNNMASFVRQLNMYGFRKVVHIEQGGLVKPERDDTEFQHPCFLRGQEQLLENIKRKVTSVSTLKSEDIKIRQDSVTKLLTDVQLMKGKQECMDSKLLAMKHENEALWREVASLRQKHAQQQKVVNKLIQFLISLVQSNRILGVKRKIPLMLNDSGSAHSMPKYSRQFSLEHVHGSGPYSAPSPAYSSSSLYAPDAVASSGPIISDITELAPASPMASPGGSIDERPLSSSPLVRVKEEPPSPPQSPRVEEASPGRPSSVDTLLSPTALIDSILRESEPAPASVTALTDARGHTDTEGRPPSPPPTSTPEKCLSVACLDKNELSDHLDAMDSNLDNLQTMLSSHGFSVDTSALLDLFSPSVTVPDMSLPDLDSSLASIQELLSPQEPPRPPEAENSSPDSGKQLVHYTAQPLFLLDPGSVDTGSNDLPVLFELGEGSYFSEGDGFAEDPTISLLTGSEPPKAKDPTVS
Assay [4] deals with T2, SPIC (Homo sapiens, UniProt Q8N5J4 1-248).
T2 sequence: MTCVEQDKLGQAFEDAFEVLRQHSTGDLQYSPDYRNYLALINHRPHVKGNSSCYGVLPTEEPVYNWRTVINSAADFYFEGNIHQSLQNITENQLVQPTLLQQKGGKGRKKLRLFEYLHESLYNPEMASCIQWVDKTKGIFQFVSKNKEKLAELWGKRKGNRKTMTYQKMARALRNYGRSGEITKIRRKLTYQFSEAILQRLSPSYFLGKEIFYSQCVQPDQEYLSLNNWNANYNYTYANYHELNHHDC
To be noted: protein: recombinant; tags: N-terminal GST; dsDNA, one strand shown. In outline: as §1

The target of assay [5] is ELF4 (Homo sapiens, UniProt Q99607 1-663). To be noted: protein: recombinant; tags: N-terminal GST; dsDNA, one strand shown. In outline: as §1
Chain of ELF4 (Q99607 whole entry): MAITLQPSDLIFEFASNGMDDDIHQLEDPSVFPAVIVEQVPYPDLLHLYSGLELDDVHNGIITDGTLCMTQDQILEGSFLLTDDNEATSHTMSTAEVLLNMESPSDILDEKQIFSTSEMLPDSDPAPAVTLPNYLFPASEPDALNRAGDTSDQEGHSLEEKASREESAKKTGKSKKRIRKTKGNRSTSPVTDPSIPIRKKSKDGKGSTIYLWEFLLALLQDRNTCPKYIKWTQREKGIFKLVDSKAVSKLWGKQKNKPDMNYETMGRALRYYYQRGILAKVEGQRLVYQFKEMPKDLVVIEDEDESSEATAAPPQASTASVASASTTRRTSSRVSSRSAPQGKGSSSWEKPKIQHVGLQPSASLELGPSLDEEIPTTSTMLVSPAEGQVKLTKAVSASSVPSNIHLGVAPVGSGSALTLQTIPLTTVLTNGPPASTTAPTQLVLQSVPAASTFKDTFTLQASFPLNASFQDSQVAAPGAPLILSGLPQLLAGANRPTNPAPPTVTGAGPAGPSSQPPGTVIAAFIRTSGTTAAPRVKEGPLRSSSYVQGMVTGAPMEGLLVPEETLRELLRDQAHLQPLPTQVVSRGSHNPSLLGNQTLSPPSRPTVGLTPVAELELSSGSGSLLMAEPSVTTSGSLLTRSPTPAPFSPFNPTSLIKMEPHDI
Assay [6] deals with T3, ELK4 (Homo sapiens, UniProt P28324-2 1-405).
T3 sequence: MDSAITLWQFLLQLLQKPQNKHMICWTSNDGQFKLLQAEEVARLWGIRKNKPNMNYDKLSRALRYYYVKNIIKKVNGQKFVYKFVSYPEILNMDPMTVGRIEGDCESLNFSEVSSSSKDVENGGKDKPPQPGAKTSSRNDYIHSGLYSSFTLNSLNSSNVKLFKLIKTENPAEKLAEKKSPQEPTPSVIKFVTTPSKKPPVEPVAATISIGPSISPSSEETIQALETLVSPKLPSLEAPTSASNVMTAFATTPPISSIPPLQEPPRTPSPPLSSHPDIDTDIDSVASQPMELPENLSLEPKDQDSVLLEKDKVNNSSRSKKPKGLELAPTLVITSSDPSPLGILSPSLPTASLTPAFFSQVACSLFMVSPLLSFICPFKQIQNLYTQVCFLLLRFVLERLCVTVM
The note with it: protein: recombinant; tags: N-terminal GST; dsDNA, one strand shown. The method in brief:
as §1

Assay [7] concerns the target T4, ETV2 (Homo sapiens, UniProt O00321 1-342).
T4 sequence: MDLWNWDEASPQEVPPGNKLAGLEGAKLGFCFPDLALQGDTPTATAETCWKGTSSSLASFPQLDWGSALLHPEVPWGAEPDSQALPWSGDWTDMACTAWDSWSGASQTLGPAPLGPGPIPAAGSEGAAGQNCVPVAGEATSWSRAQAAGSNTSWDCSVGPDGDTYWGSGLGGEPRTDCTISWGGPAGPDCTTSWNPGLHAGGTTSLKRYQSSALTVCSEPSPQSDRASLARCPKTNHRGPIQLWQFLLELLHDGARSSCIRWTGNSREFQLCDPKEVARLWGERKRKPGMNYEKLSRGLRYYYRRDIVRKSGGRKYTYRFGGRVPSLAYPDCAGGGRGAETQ
The note with it: protein: recombinant; tags: N-terminal GST; dsDNA, one strand shown. The method in brief: as §1

Assay [8] has as its target T5, ELF3 (Homo sapiens, UniProt P78545 1-371).
T5 sequence: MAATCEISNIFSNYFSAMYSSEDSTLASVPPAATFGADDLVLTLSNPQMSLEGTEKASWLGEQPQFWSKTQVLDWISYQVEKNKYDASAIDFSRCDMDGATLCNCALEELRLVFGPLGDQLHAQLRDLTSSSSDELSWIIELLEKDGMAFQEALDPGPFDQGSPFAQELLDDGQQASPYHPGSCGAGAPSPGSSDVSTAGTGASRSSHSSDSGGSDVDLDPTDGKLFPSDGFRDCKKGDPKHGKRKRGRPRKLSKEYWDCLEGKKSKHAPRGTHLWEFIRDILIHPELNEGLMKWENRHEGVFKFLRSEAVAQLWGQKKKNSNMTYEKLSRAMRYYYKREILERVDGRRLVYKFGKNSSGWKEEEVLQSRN
To be noted: protein: recombinant; tags: N-terminal GST; dsDNA, one strand shown. The method in brief:
as §1

Assay [9] addresses CRX (Homo sapiens, UniProt O43186 1-299). The note with it: protein: recombinant; tags: N-terminal GST; dsDNA, one strand shown. The method in brief: as §1
For assay [10], the target named is ETV1 (Homo sapiens, UniProt P50549 1-477). The note with it: protein: recombinant; tags: N-terminal GST; dsDNA, one strand shown. In outline: as §1
Chain of ETV1 (P50549 whole entry): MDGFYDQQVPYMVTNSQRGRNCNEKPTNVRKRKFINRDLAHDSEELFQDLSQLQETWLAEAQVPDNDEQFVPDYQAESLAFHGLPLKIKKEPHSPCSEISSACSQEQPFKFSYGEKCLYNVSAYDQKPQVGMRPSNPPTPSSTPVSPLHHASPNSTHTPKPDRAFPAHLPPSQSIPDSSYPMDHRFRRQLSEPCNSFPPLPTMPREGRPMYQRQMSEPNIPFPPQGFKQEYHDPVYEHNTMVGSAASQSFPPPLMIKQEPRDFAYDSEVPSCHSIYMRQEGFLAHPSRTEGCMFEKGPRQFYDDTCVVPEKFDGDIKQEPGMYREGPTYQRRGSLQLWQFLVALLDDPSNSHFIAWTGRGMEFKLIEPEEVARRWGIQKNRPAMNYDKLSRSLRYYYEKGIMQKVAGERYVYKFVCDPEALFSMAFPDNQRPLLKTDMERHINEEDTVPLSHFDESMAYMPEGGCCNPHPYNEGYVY
In assay [11] the target is T6, ERF (Homo sapiens, UniProt P50548 1-548).
T6 sequence: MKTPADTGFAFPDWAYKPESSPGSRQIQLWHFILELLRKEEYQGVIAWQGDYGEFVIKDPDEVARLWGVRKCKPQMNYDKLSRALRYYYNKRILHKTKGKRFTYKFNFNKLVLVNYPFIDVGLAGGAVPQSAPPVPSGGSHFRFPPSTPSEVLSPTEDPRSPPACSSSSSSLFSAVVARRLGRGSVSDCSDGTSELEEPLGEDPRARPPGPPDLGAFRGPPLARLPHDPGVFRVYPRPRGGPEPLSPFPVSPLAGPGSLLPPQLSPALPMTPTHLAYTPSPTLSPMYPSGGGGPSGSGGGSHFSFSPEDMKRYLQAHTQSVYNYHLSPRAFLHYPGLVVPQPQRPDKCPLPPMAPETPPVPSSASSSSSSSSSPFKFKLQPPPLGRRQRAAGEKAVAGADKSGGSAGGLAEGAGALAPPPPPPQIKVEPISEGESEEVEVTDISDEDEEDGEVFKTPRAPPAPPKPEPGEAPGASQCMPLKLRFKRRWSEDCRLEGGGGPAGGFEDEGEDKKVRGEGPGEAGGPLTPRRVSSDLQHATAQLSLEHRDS
The note with it: protein: recombinant; tags: N-terminal GST; dsDNA, one strand shown. In outline: as §1

The target in assay [12] is T7, ETV3L (Homo sapiens, UniProt Q6ZN32 1-361).
T7 sequence: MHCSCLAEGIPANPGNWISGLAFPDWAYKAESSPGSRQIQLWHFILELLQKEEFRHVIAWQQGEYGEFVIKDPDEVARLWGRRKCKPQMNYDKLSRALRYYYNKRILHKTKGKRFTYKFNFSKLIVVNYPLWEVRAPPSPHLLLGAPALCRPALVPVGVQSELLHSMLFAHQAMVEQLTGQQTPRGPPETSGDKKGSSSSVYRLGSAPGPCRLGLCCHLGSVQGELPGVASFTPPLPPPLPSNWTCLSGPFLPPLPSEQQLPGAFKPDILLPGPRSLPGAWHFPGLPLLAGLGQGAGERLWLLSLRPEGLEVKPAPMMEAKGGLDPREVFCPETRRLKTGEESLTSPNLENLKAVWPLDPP
To be noted: protein: recombinant; tags: N-terminal GST; dsDNA, one strand shown. The method in brief: as §1

The target in assay [13] is T8, ETS2 (Homo sapiens, UniProt P15036 1-469).
T8 sequence: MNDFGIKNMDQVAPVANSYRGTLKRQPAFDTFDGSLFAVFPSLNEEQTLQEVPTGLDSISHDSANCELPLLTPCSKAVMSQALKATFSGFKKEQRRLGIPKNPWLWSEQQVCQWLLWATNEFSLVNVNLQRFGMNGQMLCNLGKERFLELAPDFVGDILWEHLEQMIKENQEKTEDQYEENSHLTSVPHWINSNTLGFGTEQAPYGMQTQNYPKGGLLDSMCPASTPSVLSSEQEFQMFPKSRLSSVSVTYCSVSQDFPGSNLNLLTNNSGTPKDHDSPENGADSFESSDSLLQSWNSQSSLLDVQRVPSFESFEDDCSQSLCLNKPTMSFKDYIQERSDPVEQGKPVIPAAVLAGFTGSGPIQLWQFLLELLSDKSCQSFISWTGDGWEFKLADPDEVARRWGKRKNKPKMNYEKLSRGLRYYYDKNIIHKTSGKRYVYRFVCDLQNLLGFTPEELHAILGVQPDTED
The note with it: protein: recombinant; tags: N-terminal GST; dsDNA, one strand shown. The method in brief:
as §1

For assay [14], the target named is T9, SPDEF (Homo sapiens, UniProt O95238 1-335).
T9 sequence: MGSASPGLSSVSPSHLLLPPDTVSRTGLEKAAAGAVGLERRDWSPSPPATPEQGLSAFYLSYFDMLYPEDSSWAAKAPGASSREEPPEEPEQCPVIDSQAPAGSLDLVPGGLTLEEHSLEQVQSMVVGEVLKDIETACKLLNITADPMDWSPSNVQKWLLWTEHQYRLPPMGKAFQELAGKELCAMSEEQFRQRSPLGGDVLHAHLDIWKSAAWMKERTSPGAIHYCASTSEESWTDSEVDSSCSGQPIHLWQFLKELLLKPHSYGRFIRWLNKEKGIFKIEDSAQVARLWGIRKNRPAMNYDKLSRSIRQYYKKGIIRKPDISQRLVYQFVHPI
The note with it: protein: recombinant; tags: N-terminal GST; dsDNA, one strand shown. In outline:
as §1

The target in assay [15] is T10, ETV7 (Homo sapiens, UniProt Q9Y603 1-341).
T10 sequence: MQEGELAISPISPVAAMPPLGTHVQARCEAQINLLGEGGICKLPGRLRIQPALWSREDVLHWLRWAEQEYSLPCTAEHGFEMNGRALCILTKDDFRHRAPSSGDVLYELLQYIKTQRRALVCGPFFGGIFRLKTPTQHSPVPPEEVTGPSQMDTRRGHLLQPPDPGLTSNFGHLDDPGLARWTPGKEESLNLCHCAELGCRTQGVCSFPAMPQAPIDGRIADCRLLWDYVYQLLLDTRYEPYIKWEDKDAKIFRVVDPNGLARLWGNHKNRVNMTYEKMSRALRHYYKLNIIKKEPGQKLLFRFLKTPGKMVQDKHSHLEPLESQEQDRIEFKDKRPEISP
The note with it: protein: recombinant; tags: N-terminal GST; dsDNA, one strand shown. The method in brief: as §1

Assay [16] concerns the target T11, ELF5 (Homo sapiens, UniProt Q9UKW6-2 1-255).
T11 sequence: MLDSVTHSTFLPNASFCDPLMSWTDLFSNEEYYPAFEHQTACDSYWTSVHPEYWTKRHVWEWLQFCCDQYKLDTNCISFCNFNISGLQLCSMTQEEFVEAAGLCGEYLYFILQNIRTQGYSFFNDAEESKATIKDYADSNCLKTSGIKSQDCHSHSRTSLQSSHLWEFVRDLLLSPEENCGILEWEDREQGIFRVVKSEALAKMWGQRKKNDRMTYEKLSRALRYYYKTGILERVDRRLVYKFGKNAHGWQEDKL
To be noted: protein: recombinant; tags: N-terminal GST; dsDNA, one strand shown. The method in brief:
as §1

Assay [17] concerns the target T12, ETV3 (Homo sapiens, UniProt P41162-2 1-143).
T12 sequence: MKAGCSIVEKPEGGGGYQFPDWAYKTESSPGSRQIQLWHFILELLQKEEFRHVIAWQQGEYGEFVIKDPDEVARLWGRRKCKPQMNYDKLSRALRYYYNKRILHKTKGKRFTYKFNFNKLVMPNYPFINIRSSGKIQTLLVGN
The note with it: protein: recombinant; tags: N-terminal GST; dsDNA, one strand shown. The method in brief: as §1

For assay [18], the target named is ETV6 (Homo sapiens, UniProt P41212 1-452). The note with it: protein: recombinant; tags: N-terminal GST; dsDNA, one strand shown. In outline:
as §1

Chain of ETV6 (P41212 whole entry): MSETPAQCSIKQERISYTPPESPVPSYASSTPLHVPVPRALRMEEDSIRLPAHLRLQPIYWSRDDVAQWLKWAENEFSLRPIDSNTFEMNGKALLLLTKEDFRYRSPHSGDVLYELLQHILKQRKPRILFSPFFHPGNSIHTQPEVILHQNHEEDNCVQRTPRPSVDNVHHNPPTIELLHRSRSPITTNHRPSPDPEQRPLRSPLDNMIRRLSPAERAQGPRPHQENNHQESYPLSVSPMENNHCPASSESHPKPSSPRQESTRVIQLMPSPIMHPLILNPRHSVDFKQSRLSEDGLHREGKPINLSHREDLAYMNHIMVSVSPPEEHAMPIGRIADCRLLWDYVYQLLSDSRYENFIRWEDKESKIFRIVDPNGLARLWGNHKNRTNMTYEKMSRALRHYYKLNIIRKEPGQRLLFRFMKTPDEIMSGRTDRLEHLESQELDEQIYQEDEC
Chain of ETV5 (P41161 whole entry): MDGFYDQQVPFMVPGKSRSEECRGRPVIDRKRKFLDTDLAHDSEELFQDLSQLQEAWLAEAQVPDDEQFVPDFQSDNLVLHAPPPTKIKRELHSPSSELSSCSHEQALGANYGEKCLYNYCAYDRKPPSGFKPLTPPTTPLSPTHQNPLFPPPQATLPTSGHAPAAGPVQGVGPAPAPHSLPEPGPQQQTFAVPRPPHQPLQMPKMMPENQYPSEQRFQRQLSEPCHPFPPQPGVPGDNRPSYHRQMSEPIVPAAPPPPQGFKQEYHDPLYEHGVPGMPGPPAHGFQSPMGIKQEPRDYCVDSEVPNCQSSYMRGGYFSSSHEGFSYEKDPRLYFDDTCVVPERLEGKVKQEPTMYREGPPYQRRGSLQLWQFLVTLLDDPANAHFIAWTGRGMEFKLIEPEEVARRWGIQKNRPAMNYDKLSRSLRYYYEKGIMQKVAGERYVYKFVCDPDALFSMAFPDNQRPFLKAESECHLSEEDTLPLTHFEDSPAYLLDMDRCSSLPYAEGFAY
Chain of CRX (O43186 whole entry): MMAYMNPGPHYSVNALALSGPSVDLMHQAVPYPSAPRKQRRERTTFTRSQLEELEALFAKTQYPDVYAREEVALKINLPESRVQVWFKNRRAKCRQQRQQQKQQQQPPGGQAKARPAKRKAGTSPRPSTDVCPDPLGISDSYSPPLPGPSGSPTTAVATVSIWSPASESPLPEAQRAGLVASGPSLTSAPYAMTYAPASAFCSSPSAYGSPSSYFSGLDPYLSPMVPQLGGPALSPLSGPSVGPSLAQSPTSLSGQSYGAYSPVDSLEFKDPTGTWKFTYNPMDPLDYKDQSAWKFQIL

For the sequence AATTAA, the binding signal in assay [1] is 1.14 fold enrichment (6-mer frequency, TF over GST control); in assay [2], 1.29 fold enrichment (6-mer frequency, TF over GST control); in assay [3], 1.74 fold enrichment (6-mer frequency, TF over GST control); in [4], 1.24 fold enrichment (6-mer frequency, TF over GST control); in assay [5], 1.26 fold enrichment (6-mer frequency, TF over GST control); in [6] it was 1.26 fold enrichment (6-mer frequency, TF over GST control). Further, the binding signal was 1.2 fold enrichment (6-mer frequency, TF over GST control) in assay [7]; 1.24 fold enrichment (6-mer frequency, TF over GST control) in assay [8]; 2.5 fold enrichment (6-mer frequency, TF over GST control) in assay [9]; 1.26 fold enrichment (6-mer frequency, TF over GST control) in assay [10]; 1.31 fold enrichment (6-mer frequency, TF over GST control) in assay [11]; 1.2 fold enrichment (6-mer frequency, TF over GST control) in [12]. Moreover, the binding signal in assay [13] was 1.24 fold enrichment (6-mer frequency, TF over GST control); in assay [14] it was 1.17 fold enrichment (6-mer frequency, TF over GST control); in assay [15] it was 1.2 fold enrichment (6-mer frequency, TF over GST control); in assay [16], 1.23 fold enrichment (6-mer frequency, TF over GST control); in assay [17], 1.25 fold enrichment (6-mer frequency, TF over GST control); in assay [18] it was 1.32 fold enrichment (6-mer frequency, TF over GST control).
